According to PubChem BioAssay (Tox21):
Several values for one entry are separate records, joined by “and”; a condition that tells them apart may be missing. Equal entries are not always repeated. Results filed as inconclusive are left out. A structure can be active in one record and inactive in another. Activity calls are given as the source filed them. Unless noted, calls come from the whole dose curve; as a rule, active = well fitted curve in the direction sought with a large enough effect in the repeat runs; inconclusive = weak or mixed curves; inactive = no such curve, though single readings can be large; an effect the other way counts as inactive or inconclusive.

What was measured:
[1] = qHTS assay to identify small molecule antagonists of the estrogen related receptor (ERR) signaling pathway from Tox21 library - cell viability counter screen (AID 1224834); note: nearly all actives have a fitted effect of over 30% in size
Summary of the method: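 ERR reporter cells, 2,000 per well, rested 6 h, then exposed to compound in DMSO for 17.5 hours at 37 C. Viability read as fluorescence after 30 min with CellTiter-Fluor.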

[2] = target: Luciferin 4-monooxygenase (Photinus pyralis) (UniProt P08659); experiment: qHTS assay to identify small molecule inhibitors of firefly luciferase (AID 1224835); note: nearly all actives have a fitted effect of over 25% in size; note: potency is the fitted concentration of half-maximal effect
Summary of the method: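 Quantitative HTS format; KM concentrations of both substrates. Purified P. pyralis FLuc activity quantified from luminescence images.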

[3] = qHTS assay to identify small molecule agonists of the constitutive androstane receptor (CAR) signaling pathway - cell viability counter screen (AID 1224836); note: nearly all actives have a fitted effect of over 45% in size
Summary of the method: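 Multiplexed viability check: HepG2-CYP2B6-hCAR cells, 15-point compound dosing, 0.75 uM PK11195 final, 23 h at 37 C, CellTiter-Fluor fluorescence.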

[4] = qHTS assay to identify small molecule antagonists of the constitutive androstane receptor (CAR) signaling pathway - cell viability counter screen (AID 1224837); note: nearly all actives have a fitted effect of over 45% in size
Summary of the method: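 HepG2 cells stably carrying hCAR and CYP2B6-2.2kb reporter, stimulated with 50 nM CITCO and compounds at 15 concentrations for 23 h at 37 C. Viability measured by CellTiter-Fluor fluorescence.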

[5] = target: Nuclear receptor subfamily 1 group I member 3 (Homo sapiens) (UniProt Q14994); experiment: qHTS assay to identify small molecule antagonists of the constitutive androstane receptor (CAR) signaling pathway (AID 1224838); note: nearly all actives have a fitted effect of over 40% in size
Summary of the method: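 HepG2 cells stably carrying hCAR and a CYP2B6-2.2kb luciferase reporter, seeded 4 hrs before compound (15 concentrations). Stimulated with 50 nM CITCO for 24 hr at 37 C. ONE-Glo luminescence read after 30 min at room temperature.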

[6] = target: Nuclear receptor subfamily 1 group I member 3 (Homo sapiens) (UniProt Q14994); experiment: qHTS assay to identify small molecule agonists of the constitutive androstane receptor (CAR) signaling pathway (AID 1224839); note: nearly all actives have a fitted effect of over 15% in size; note: potency is the fitted concentration of half-maximal effect
Summary of the method: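 Using human hepatoma HepG2 cells engineered with hCAR and a CYP2B6-2.2kb reporter, 15-concentration compound series were incubated 24 h alongside PK11195 at 0.75 uM final, with luminescence quantified afterwards.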

[7] = qHTS assay to identify small molecule antagonists of the estrogen related receptor signaling pathway with the pleiotropic PPARgamma coactivator (PGC) from Tox21 10K library - cell viability counter screen (AID 1224840; active = well fitted cell-killing curve with a large enough effect in the repeat runs, not every such curve was filed as active; note: nearly all actives have a fitted effect of over 40% in size)
Summary of the method: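 PGC/ERR cells (2,000/well) plated 6 h, then compound-treated for 17.5 h at 37 C. Viability measured by CellTiter-Fluor fluorescence after 30 min at 37 C, multiplexed with the pathway assay.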

[8] = qHTS assay to identify small molecule antagonists of the estrogen related receptor signaling pathway with the pleiotropic PPARgamma coactivator (PGC) from Tox21 10K library (AID 1224841; call rule not given here; note: actives are mostly falling curves and most rising ones were filed inactive; nearly all actives have a fitted effect of over 50% in size; note: potency is the fitted concentration of half-maximal effect)
Summary of the method: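 PGC/ERR cell line, 2,000 cells/well, pre-incubated 6 hours at 37 C, then exposed to compounds for 18 hours at 37 C; luciferase read with One-Glo luminescence after 30 min at room temperature.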

[9] = qHTS assay to identify small molecule agonists of the estrogen related receptor signaling pathway with the pleiotropic PPARgamma coactivator (PGC) from Tox21 10K library (AID 1224842); note: nearly all actives have a fitted effect of over 15% in size
Summary of the method: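 PGC/ERR reporter cells (NTP line) were seeded 2,000 per well, rested 6 h at 37 C/5% CO2, then pin-dosed with compounds in DMSO for 18 h at 37 C; luciferase read by One-Glo luminescence after 30 min at room temperature.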

[10] = target: Thyrotropin receptor (Homo sapiens) (UniProt P16473); experiment: qHTS assay to identify small molecule agonists of the thyroid stimulating hormone receptor (TSHR) signaling pathway (AID 1224843; calls by dose curve; note: nearly all actives have a fitted effect of over 45% in size)
Summary of the method: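 Cell line HEK293 with TSHR; density 800/well. Exposure 30 min RT. Readout HTRF cAMP (cAMP-d2/anti-cAMP-cryptate), 1 h RT before reading.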

[11] = qHTS assay to identify small molecule agonists of the hypoxia (HIF-1) signaling pathway - cell viability counter screen (AID 1224844; calls by dose curve; note: nearly all actives have a fitted effect of over 50% in size)
Summary of the method: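 HRE-bla ME-180 cells, 2,000/well in 0.5% dialyzed FBS medium, treated 17 h at 37C with compounds. Viability read in the same wells as the bla reporter, by CellTiter-Glo luminescence after 30 min at room temperature.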

[12] = qHTS assay to identify small molecule agonists of H2AX (AID 1224845; active = well fitted activation curve with a large enough effect in the signal ratio in the repeat runs, not every such curve was filed as active; the % refers to the signal ratio; note: potency is the fitted concentration of half-maximal effect)
Summary of the method: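 Wild-type CHO-K1 cells plated overnight, then exposed 3 hr at 37C to compounds at 15 concentrations (0.76% DMSO). Lysed, then HTRF anti-pH2AX(S139)-cryptate/anti-H2AX-d2 detection after 24 hr at room temperature; emissions 665 and 620 nm.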

[13] = qHTS assay to identify small molecule agonists of the hypoxia (HIF-1) signaling pathway (AID 1224846; active = well fitted activation curve with a large enough effect in the signal ratio in the repeat runs, not every such curve was filed as active; the % refers to the signal ratio)
Summary of the method: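 HRE-bla ME-180 beta-lactamase reporter cells in medium with 0.5% dialyzed FBS, pre-incubated 5 h then exposed to compounds 17 h at 37C, 5% CO2; reporter induction read with CCF4-AM FRET substrate.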

[14] = qHTS assay to identify small molecule agonists of H2AX - cell viability counter screen (AID 1224847; calls by dose curve; note: top concentration of the series differs between compounds; nearly all actives have a fitted effect of over 30% in size)
Summary of the method: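 After overnight plating of 1000 CHO-K1 cells per well, a 15-concentration compound series was applied for 3 hr at 37C. Luminescence from CellTiter-Glo, read following 30 min at room temperature, reflected cell viability.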

[15] = qHTS assay to identify small molecule antagonists of the estrogen related receptor (ERR) signaling pathway from Tox21 library (AID 1224848); note: nearly all actives have a fitted effect of over 50% in size; note: potency is the fitted concentration of half-maximal effect
Summary of the method: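 Screening used an ERR reporter line supplied by NTP, exposed for 18 h at 37 C to library compounds delivered in DMSO. Signal was luciferase luminescence developed with ONE-Glo at room temperature for 30 min.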

[16] = qHTS assay to identify small molecule agonists of the estrogen related receptor (ERR) signaling pathway from Tox21 library (AID 1224849; calls by dose curve; note: nearly all actives have a fitted effect of over 15% in size); settings: ERR reporter cell line, ONE-Glo luciferase, 18 h
Summary of the method: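 ERR reporter cells (NTP line) pre-incubated 6 hours at 37 C, then exposed to compounds for 18 hours at 37 C. ONE-Glo luciferase luminescence was read after 30 minutes at room temperature.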

[17] = qHTS RealTime-Glo MT Cell Viability Assay in HepG2 cells - 24 hour (AID 1224867); note: nearly all actives have a fitted effect of over 50% in size
Summary of the method: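 HepG2 suspension premixed with RealTime-Glo reagents is plated at 600 cells per well and left 5 h at 37 C/5% CO2. Compounds in DMSO then go in, and bioluminescence reflecting viable cell number is recorded over 40 h.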

[18] = A CellTox Green Cytotoxicity Assay to monitor cytotoxicity in HEK293 cells - 0 hour (AID 1224869); note: nearly all actives have a fitted effect of over 50% in size
Summary of the method: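 HEK293 cells, 600/well, were preincubated 5 hours and then exposed to compounds at 37 C for up to 40 hours. A cell-impermeant cyanine dye staining dead-cell DNA was read by fluorescence at 0, 8, 16, 24, 32 and 40 h time points.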

[19] = qHTS RealTime-Glo MT Cell Viability Assay in HEK293 cells - 32 hour (AID 1224868)
Summary of the method: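 Reads taken at 0, 8, 16, 24, 32 and 40 h from the same wells. HEK293 cells (600/well) carried RealTime-Glo reagents from seeding, with compound added after a 5 h settle at 37 C.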

[20] = qHTS assay to identify small molecule agonists of the estrogen related receptor signaling pathway with the pleiotropic PPARgamma coactivator (PGC) (AID 1224823)
Summary of the method: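 Steps: plate PGC/ERR cells at 2,000 cells/well; incubate 6 h, 37 C/5% CO2; pin-transfer compounds (DMSO); incubate 18 h, 37 C; add One-Glo; 30 min RT; read luminescence.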
% is set by controls: 0 for no effect and ±100 for the full control effect.

Chain of Nuclear receptor subfamily 1 group I member 3 (Homo sapiens) (Q14994 whole entry, looked up): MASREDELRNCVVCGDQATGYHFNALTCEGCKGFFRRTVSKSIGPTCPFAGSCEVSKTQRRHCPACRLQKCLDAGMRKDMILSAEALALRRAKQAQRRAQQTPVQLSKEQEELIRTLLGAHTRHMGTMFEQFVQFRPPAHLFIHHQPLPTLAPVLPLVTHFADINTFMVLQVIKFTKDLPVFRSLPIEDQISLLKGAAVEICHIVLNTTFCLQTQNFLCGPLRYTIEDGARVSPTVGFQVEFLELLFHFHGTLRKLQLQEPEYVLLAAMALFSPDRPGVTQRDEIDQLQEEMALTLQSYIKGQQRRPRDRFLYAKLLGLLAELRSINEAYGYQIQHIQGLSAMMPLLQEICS
Chain of Luciferin 4-monooxygenase (Photinus pyralis) (P08659 whole entry, looked up): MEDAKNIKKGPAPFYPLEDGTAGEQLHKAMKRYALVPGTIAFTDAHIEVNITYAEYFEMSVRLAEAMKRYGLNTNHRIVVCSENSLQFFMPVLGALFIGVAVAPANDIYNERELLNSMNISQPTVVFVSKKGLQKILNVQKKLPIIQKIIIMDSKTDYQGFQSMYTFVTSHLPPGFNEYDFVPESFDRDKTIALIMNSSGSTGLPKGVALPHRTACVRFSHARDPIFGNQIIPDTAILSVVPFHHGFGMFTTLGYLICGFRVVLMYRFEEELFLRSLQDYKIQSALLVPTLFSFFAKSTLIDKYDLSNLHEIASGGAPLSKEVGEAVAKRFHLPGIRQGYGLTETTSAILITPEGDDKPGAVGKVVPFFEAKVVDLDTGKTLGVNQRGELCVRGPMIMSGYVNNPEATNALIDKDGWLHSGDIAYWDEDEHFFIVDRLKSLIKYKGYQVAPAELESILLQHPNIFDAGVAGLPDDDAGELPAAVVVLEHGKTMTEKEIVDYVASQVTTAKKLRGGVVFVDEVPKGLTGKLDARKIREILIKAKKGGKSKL
Chain of Thyrotropin receptor (Homo sapiens) (P16473 whole entry, looked up): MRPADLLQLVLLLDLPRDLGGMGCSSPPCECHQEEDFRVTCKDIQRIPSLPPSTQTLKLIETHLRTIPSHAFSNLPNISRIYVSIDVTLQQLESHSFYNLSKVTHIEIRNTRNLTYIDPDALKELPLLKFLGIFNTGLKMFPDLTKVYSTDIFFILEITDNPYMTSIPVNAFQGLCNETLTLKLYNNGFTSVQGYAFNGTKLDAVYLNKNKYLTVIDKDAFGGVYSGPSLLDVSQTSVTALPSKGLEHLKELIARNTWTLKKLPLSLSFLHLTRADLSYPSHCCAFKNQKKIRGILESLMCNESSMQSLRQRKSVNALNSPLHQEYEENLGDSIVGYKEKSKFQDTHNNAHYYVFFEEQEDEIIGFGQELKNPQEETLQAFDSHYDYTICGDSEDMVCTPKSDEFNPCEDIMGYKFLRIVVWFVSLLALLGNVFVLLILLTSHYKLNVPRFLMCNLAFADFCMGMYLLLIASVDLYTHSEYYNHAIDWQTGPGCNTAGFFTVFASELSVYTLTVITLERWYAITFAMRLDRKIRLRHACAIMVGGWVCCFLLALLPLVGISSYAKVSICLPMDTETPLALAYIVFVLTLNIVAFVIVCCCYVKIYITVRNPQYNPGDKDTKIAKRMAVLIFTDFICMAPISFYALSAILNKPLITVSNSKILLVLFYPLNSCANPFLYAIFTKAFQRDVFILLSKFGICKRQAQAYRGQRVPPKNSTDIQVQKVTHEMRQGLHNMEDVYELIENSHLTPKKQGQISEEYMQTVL

O=C1O[C@H](CO)[C@@H](O)[C@H](O)[C@H]1O
inactive: Potency [1] | Potency [2] | Potency [3] | Potency [4] | Potency [5] | Potency [6] | Potency [7] | Potency [8] | Potency [9] | Potency [10] | Potency [11] | Potency [12] | outcome [13] | Potency [14] | Potency [15] | activity change, positive = activation ([16]; at 42.5 µM (top of the series)) 3.62% | activity change, positive = activation ([16]; at 92.4 µM (top of the series)) -0.676% | Potency [17]

OC1CCCC1
inactive: Potency [1] | Potency [2] | Potency [3] | Potency [4] | Potency [5] | Potency [6] | Potency [7] | Potency [8] | Potency [9] | Potency [10] | Potency [11] | Potency [12] | outcome [13] | Potency [14] | Potency [15] | activity change, positive = activation ([16]; at 92.4 µM (top of the series)) 4.85% and 0.946% | Potency [17] | Potency [18]

Oc1ccc(OCc2ccccc2)cc1
22.1 µM (active) and inactive: Potency [12]
inactive: Potency [1] | Potency [3] | Potency [4] | Potency [5] | Potency [7] | Potency [10] | Potency [11] | outcome [13] | Potency [14] | Potency [17] | Potency [18]
active: Potency [2] 31.1 µM and 17.4 µM | Potency [6] 23.8 µM

Cc1ccc(C)c(C)c1
inactive: Potency [1] | Potency [2] | Potency [3] | Potency [4] | Potency [5] | Potency [6] | Potency [7] | Potency [10] | Potency [11] | Potency [12] | outcome [13] | Potency [14] | Potency [17] | Potency [18]

C[C@@H](O)[C@H]1C(=O)N2C(C(=O)O)=C(S[C@@H]3CN[C@H](C(=O)N(C)C)C3)[C@H](C)[C@H]12
inactive: Potency [1] | Potency [2] | Potency [3] | Potency [4] | Potency [5] | Potency [6] | Potency [7] | Potency [8] | Potency [9] | Potency [10] | Potency [11] | Potency [12] | Potency [14] | Potency [15] | activity change, positive = activation ([16]; at 42.5 µM (top of the series)) 6.5% and 3.13% | Potency [17] | Potency [19]

CC#C[C@]1(O)CC[C@H]2[C@@H]3CCC4=CC(=O)CCC4=C3[C@@H](c3ccc(N(C)C)cc3)C[C@@]21C
active: Potency [8] 21.7 µM and 29.8 µM | Potency [15] 26.6 µM
inactive: Potency [20] | Potency [2] | Potency [5] | Potency [6] | Potency [7] | Potency [9] | Potency [10] | Potency [11] | outcome [13] | Potency [14] | activity change, positive = activation ([16]; at 42.5 µM (top of the series)) -53.3% | activity change, positive = activation ([16]; at 92.4 µM (top of the series)) -62.2% | Potency [17] | Potency [18]

CCc1ccc(O)cc1
inactive: Potency [1] | Potency [2] | Potency [3] | Potency [4] | Potency [5] | Potency [6] | Potency [7] | Potency [8] | Potency [9] | Potency [10] | Potency [11] | Potency [12] | outcome [13] | Potency [14] | Potency [15] | activity change, positive = activation ([16]; at 92.4 µM (top of the series)) 0.519% and 6.7% | Potency [18]
